The nature of assay [1]: qHTS for Inhibitors of the vitamin D receptor (VDR): Hit Validation using a Texas Red Assay (AID 602201). Further: potency means the concentration at half of the fitted maximal effect. In a few lines:
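Fluorescence polarization with 1.5 uM VDR-LBD, LG19078 and 7 nM Texas Red (final). After 2 hours at ambient temperature, read at Ex 595 nm/Em 615 nm.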

Assay [2] deals with Vitamin D3 receptor (Homo sapiens) (UniProt P11473). The assay is described as follows: qHTS for Inhibitors of the vitamin D receptor (VDR): Hit Validation in Primary Screen (AID 602199). Further: potency means the concentration at half of the fitted maximal effect. The conditions noted are these: VDR-coactivator inhibition assay, qHTS confirmation. In short, it runs like this:
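Fluorescence polarization (Ex 620/Em 688 nm) of Alexa 647-SRC2-3 peptide with 800 nM VDR and 5 uM LG19078. Compounds at several concentrations, 2 h at room temperature.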
For orientation: Quantitative high-throughput screening tests each substance at several concentrations.

The target is the same in assay [3]. The assay is described as follows: qHTS for Inhibitors of the vitamin D receptor (VDR): Hit Validation using a Beta-Lactamase Assay (AID 602202). Further: potency means the concentration at half of the fitted maximal effect. In a few lines: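 Stably transfected HEK293 cells expressing VDR-GAL4 DNA-binding domain fusion with UAS-driven beta-lactamase reporter, activated by agonist LG190178; compounds incubated 18 h, then FRET beta-lactam substrate 2 h; cleaved substrate read at 447 nm emission.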

Assay [4] has the same target. Description: qHTS for Inhibitors of the vitamin D receptor (VDR): Hit Validation using a Fluorescein Assay (AID 602200). Further: potency means the concentration at half of the fitted maximal effect. The conditions noted are these: VDR-coactivator binding, fluorescein fluorescence polarization. In short, it runs like this: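 Fluorescence polarization: 1.5 uM VDR-LBD, 5 uM LG19078 and 5 nM fluorescein-labeled SRC2-3 peptide (final) with compounds, 2 h at room temperature. Read at Ex 495/Em 520 nm; peptide-only wells served as control.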

Assay [5] deals with Bifunctional 3'-5' exonuclease/ATP-dependent helicase WRN (Homo sapiens) (UniProt Q14191). The assay is described as follows: qHTS for Inhibitors of WRN Helicase: Confirmatory Assay for Cherry-picked Compounds. (AID 720497). Further: series mostly up to about 57 µM; nearly all actives have a fitted effect of over 65% in size. In short, it runs like this:
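WRN (20 nM) was preincubated 15 min at RT with compound, then started with 100 nM forked duplex oligonucleotide and 2 mM ATP. Unwinding was read kinetically by red fluorescence (ex 525/em 598 nm), normalized to enzyme-free and uninhibited controls.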

In assay [6] the target is RecQ-like DNA helicase BLM (Homo sapiens) (UniProt P54132). Description: qHTS for Inhibitors of WRN Helicase: BLM Helicase Counterscreen for WRN Inhibitors (AID 720503). Further: nearly all actives have a fitted effect of over 60% in size. In short, it runs like this:
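BLM (1 nM) was preincubated with compounds for 15 min at room temperature in Tris-HCl pH 8.0, 50 mM NaCl, 2 mM MgCl2 buffer. Unwinding started with 100 nM DNA and 2 mM ATP (final); red fluorescence was read twice, 15 min apart.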

Inconclusive results are not listed. The list shows a part of the results. Calls of active or inactive are those of the source. The call rests on the fitted dose curve; in most records, active means well fitted curve in the direction sought with a large enough effect; inconclusive means small, poorly fitted or top-dose-only effect, or another doubt; inactive means no such curve, though single readings can be large; an effect the other way counts as inactive or inconclusive.

Vitamin D3 receptor (Homo sapiens), sequence (P11473 whole entry, looked up): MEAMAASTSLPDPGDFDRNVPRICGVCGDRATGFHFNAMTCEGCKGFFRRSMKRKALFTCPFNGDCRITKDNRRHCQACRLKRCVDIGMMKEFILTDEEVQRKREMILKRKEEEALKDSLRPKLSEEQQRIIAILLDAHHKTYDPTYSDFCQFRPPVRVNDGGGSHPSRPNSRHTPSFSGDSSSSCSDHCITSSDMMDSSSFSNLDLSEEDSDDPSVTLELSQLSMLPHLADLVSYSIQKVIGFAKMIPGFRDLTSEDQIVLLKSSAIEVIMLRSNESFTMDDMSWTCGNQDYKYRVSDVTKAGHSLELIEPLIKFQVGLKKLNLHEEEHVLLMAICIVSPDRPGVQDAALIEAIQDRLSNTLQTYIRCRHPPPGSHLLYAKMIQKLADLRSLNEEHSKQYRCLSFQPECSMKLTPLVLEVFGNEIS
RecQ-like DNA helicase BLM (Homo sapiens), sequence (P54132 whole entry, looked up): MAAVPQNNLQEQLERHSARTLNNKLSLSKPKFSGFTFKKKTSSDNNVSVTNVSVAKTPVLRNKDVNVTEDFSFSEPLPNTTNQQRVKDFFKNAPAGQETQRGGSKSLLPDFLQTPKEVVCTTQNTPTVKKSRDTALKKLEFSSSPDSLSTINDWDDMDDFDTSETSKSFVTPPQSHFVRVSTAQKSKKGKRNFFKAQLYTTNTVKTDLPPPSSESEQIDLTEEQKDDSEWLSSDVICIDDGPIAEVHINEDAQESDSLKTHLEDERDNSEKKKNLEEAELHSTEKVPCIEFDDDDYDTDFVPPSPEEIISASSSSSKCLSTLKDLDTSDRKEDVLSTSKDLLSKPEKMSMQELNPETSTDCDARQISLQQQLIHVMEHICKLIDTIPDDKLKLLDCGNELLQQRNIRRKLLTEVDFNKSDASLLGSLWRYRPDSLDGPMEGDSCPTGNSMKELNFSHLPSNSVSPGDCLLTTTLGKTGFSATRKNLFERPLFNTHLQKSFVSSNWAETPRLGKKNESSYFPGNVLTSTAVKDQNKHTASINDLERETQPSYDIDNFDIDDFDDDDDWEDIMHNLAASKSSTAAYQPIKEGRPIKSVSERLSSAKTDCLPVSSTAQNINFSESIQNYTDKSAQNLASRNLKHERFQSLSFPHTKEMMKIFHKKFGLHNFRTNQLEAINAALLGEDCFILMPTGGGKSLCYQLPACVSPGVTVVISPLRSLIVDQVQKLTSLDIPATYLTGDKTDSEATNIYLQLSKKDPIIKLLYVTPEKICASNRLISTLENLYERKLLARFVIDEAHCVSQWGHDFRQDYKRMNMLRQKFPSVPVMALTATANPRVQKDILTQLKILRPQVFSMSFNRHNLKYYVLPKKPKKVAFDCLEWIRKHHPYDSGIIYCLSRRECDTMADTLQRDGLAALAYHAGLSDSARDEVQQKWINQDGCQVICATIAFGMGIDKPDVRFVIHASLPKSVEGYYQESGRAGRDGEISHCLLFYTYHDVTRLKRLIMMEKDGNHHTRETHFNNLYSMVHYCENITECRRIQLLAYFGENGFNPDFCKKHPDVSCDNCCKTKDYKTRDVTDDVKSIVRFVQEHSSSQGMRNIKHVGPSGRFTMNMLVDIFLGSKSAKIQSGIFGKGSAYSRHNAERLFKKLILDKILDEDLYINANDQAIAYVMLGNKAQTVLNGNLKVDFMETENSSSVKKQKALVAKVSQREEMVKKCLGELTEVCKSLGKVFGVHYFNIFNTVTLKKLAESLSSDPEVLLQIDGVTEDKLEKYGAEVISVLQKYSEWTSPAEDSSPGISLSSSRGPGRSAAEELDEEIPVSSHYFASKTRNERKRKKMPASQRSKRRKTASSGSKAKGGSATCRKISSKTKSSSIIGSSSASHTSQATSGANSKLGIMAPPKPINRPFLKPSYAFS
Bifunctional 3'-5' exonuclease/ATP-dependent helicase WRN (Homo sapiens), sequence (Q14191 whole entry, looked up): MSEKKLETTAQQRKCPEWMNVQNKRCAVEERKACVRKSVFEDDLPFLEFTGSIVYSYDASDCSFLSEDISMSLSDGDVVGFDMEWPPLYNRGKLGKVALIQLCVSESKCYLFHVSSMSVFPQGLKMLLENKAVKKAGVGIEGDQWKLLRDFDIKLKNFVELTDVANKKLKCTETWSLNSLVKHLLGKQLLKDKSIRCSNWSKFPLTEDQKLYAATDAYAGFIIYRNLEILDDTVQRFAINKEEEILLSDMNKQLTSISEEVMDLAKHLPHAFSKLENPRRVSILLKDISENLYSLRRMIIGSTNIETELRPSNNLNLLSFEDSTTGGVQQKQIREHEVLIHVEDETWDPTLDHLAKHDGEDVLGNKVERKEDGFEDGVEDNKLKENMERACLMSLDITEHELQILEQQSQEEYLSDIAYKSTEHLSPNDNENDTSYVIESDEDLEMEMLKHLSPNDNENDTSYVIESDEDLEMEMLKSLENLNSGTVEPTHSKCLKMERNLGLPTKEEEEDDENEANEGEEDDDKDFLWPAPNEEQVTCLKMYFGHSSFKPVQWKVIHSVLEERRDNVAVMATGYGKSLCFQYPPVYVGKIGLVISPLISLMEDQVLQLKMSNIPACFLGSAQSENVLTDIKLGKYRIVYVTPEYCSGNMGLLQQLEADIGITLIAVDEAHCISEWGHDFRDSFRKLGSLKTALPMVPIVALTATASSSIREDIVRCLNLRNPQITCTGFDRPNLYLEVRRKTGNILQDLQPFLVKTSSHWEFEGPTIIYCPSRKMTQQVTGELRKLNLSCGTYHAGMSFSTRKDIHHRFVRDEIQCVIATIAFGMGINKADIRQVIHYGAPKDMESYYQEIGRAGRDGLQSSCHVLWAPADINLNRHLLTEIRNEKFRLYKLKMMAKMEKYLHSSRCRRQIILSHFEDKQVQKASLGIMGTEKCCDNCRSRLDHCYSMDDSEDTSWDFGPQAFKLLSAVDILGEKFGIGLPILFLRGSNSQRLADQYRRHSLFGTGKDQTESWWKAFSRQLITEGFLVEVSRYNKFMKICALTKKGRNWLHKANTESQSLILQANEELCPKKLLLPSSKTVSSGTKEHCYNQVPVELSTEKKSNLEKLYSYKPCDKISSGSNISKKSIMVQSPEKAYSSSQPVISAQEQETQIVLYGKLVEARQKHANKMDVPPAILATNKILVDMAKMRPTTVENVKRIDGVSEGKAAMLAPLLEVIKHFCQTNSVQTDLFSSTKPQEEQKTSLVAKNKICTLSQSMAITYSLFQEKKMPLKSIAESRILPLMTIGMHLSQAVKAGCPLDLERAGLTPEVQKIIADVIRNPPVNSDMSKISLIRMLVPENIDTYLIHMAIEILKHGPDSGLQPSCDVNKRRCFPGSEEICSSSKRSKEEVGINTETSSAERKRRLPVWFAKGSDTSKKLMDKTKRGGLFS

For `CCc1oc2ccccc2c1C(=O)CCN1CCCCC1`, in assay [1], the Potency was 3.55 µM (active).

Consider `CSc1nnc(NC(=O)c2nc(S(=O)(=O)Cc3ccc(C)cc3)ncc2Cl)s1`, for which the Potency is 7.52 µM (active) in assay [2] and 5.8 µM (active) in assay [3]. Further, in assay [1], the Potency result is “inactive”.

Consider `COc1ccc(CS(=O)/C(Cl)=C(/Cl)C(=O)Nc2ccc(OC)nc2)cc1` (stereo not given), for which the Potency is 5.97 µM (active) in assay [2] and 0.731 µM (active) in assay [3].

Regarding `COc1ccccc1N1C(=O)C=C(Sc2nc(C)cc(C)n2)C1=O`, in assay [1], the Potency was 14.1 µM (active).

Consider `CCOc1ccc(N(Cc2ccccc2)C(=O)c2nc(S(C)(=O)=O)ncc2Cl)cc1`, for which the Potency in assay [2] is 4.47 µM (active); in assay [4], 3.55 µM (active); in assay [3], 20.6 µM (active).

Take `COC(=O)/C=C\C(=O)Nc1cccc([N+](=O)[O-])c1`: the values for the Potency in assay [2] and in assay [3] were 5.32 µM (active) and 14.6 µM (active), respectively. In addition, the Potency result in assay [5] and in assay [6] was “inactive” each time.

With `Cc1cccc(CS(=O)(=O)c2ncc(Cl)c(C(=O)Nc3ccc(F)cc3)n2)c1`, the Potency in assay [2] is 3.36 µM (active); in assay [3] it was 5.17 µM (active).

As for `CC(=O)NC1=CC(=O)c2nonc2C1=O`, in assay [1], the Potency was 3.16 µM (active).

With `CCOc1cc(/C=C2\COc3ccccc3C2=O)cc(Br)c1OCC(=O)N(C)C`, in assay [1], the Potency result is “inactive”.

`COc1ccc(OC)c(/C=C/C(=O)c2ccc(Cl)cc2)c1`: in assay [1], the Potency is 28.2 µM (active).

As to `C=CCOc1ccc(/C=C2/C(=O)ON=C2C)cc1OCC`, the Potency in assay [2] is 10.6 µM (active). The Potency entry in assay [3] was “inactive”.

For the compound `Oc1ccc(N=C/C=C/c2cccc(Br)c2)cc1-c1nc2ccccc2s1`, the Potency in assay [1] was 15.8 µM (active).

Turning to `O=c1cc(CO)oc(C(Nc2cccc(C(F)(F)F)c2)c2ccccn2)c1O` (stereo not given), the Potency in assay [2] is 16.8 µM (active). Besides, the Potency entry in assay [1] and in assay [3] was “inactive” each time.

As to `CC1CCN(C(=S)c2ccc(-c3ccc(Cl)cc3Cl)o2)CC1`, the Potency is 21.2 µM (active) in assay [2] and 25.1 µM (active) in assay [4]. Besides, in assay [3], the Potency result is “inactive”.

Take `CN(C)N=Nc1ccc2nc[nH]c2c1`: the Potency in assay [2] is 10.6 µM (active). Moreover, the Potency result in assay [1] and in assay [3] was “inactive” in each case.

With `O=C(/C(=C/c1ccncc1)n1ccnc1)c1ccc(Cl)cc1Cl`, the Potency in assay [1] was 14.1 µM (active).

Turning to `CCOc1ccc(Cl)cc1/C=C1/C(=O)ON=C1C`, the Potency in assay [1] is 7.94 µM (active).

For the compound `O=C(CCN1CCc2ccccc2C(O)(c2ccccc2)C1)c1ccc2c(c1)OCCO2` (stereo not given), in assay [2], the Potency was 10.6 µM (active). In addition, the Potency entry in assay [1] is “inactive”.

As for `O=C(Nc1ccccc1)c1nnsc1S(=O)(=O)c1ccc(Cl)cc1`, the Potency in assay [2] was 16.8 µM (active); in assay [4], 7.08 µM (active). For the same compound, the Potency entry in assay [6] is “inactive”.

As to `Cc1c(C(=O)Nc2nc(-c3ccccn3)cs2)oc2ccccc12`, the Potency entry in assay [1] is “inactive”.

`O=C(Cc1ccccc1Cl)NC1(O)C(=O)c2ccccc2C1=O`: in assay [1], the Potency result is “inactive”.

As for `O=[N+]([O-])/C=C/c1ccc2c(ccn2Cc2ccccc2)c1`, the Potency in assay [2] was 6.7 µM (active); in assay [3], 18.4 µM (active).

As to `O=C(/C=C/c1ccc(Cl)cc1Cl)c1cccnc1`, in assay [2], the Potency is 9.47 µM (active). In assay [3], the Potency entry is “inactive”.

As to `CCOC(=O)N1CCN(C(c2cccnc2)c2ccc3cccnc3c2O)CC1` (stereo not given), in assay [2], the Potency is 7.52 µM (active). In assay [3], the Potency result was “inactive”.

As to `O=c1[nH]c(/C=C\c2cccc(C(F)(F)F)c2)nc(O)c1[N+](=O)[O-]`, the values for the Potency in assay [2] and in assay [4] were 18.9 µM (active) and 10 µM (active), respectively. For the same compound, in assay [3], the Potency entry was “inactive”.

`Cc1cccc(Oc2c([N+](=O)[O-])c(=O)n(C)c3ccccc23)c1`: the Potency was 21.2 µM (active) in assay [2] and 20 µM (active) in assay [4]. In addition, the Potency result in assay [3] was “inactive”.

With `Cc1ccc(-c2nc3ccccn3c2Nc2c(C)cccc2C)o1`, the results for the Potency in assay [2] and in assay [4] were 17.8 µM (active) and 28.2 µM (active), respectively. For the same compound, in assay [3], the Potency entry was “inactive”.

Regarding `CCOC(=O)c1sc(NC(=O)CSc2nc(C)cc(C(F)(F)F)n2)c(C#N)c1C`, the Potency in assay [2] was 11.9 µM (active). The Potency result in assay [3] is “inactive”.

Consider `CCCCS(=O)(=O)c1oc(-c2cccs2)nc1S(=O)(=O)c1ccccc1`, for which the figures for the Potency in assay [2], in assay [4] and in assay [3] were 2.24 µM (active), 3.16 µM (active) and 5.8 µM (active), respectively.

The values above are taken from PubChem BioAssay (NCATS).
